In PubChem BioAssay (NCI):
Compounds without any hit were thinned out: in the full panel of roughly 79,000, 15% have a hit. A number with no mark means an inactive call. Rule as the data show it: active = growth inhibition above about 70%; inactive = the rest. Where a SMILES comes first, the peptide text is derived from it. [ ]: non-standard residue; d: D form. The star is where a group is joined. Phe(4-NO2) = N[CH](Cc1ccc([N+](=O)[O-])cc1)C(=O)O; Boc = CC(C)(C)OC(=O)*; OtBu = CC(C)(C)O*

experiment: NCI Yeast Anticancer Drug Screen. Data for the rad50 strain (AID 155);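 also: 0% = growth of vehicle-only cultures of the same strain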; details: S. cerevisiae rad50 strain growth inhibition; at 50.0 µM; active compounds read high
Method in brief: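 Readout: growth inhibition relative to vehicle-treated cultures. Compound exposure was carried out in a genetically defined yeast strain deficient in DNA damage repair.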

Row | Compound | growth inhibition [%]
1 | COC1CC2CC1C1COCC21 (stereo not drawn) | 7.15
2 | CC(=O)NC(CCC(=O)OC(C)(C)C)C(=O)NC(CCC(=O)OC(C)(C)C)C(=O)NC(Cc1ccc([N+](=O)[O-])cc1)C(=O)NC(CCCCNC(=O)OC(C)(C)C)C(=O)NC(CCCCNC(=O)OC(C)(C)C)C(=O)NCC(=O)O (stereo not drawn) (Ac-E(OtBu)E(OtBu)[Phe(4-NO2)]K(Boc)K(Boc)G-OH; configuration not given here) | -31.4
3 | COC(=O)c1nnn(CCc2c[nH]c3ccccc23)c1C(=O)OC | -10.8
4 | O=c1ccn2c(n1)OC1CC2OC1COC(c1ccccc1)(c1ccccc1)c1ccccc1 (stereo not drawn) | -8.8
5 | O=C(C(=NC12CC3CC(CC(C3)C1)C2)NNc1ccc([N+](=O)[O-])cc1[N+](=O)[O-])C(Br)C(=O)c1ccccc1 (stereo not drawn) | 47.2
6 | O=C1CC(c2ccccc2)=NN1c1ccccc1 | -8.3
7 | COCCNC(=O)/C=C\C(=O)O | 3.35
8 | C=CCCCC1CCCNC1=O (stereo not drawn) | 5.05
9 | O=C(NC(=O)c1c(F)cccc1F)Nc1ccc(C(O)(C(F)(F)F)C(F)(F)F)cc1 | -33.2
10 | Nc1nc(-c2ccc(F)cc2)cc(-c2cc(-c3ccc(F)cc3)nc(N)n2)n1 | -17.1
11 | CCc1cccc(CC)c1N(C(C)=O)C(C)=O | 8.55
12 | O=[N+]([O-])c1ccc(CSc2ncnc3c2ncn3C2OC(CO)C(O)C2O)cc1 (stereo not drawn) | 10.7
13 | c1ccc(N2CCN(C(c3cccs3)N3CCN(c4ccccc4)CC3)CC2)cc1 | 7.35
14 | CN(C)CCNC(=O)c1cccc2c(Nc3ccc(S(N)(=O)=O)cc3)c3ccccc3nc12 | -43.7
15 | CCCCCCCCCCN(CCCCCCCCCC)C(C)C(O)c1ccc2cc(Br)c3ccccc3c2c1 (stereo not drawn) | -12.4
16 | CCOC(=O)C1=CC(=O)CC(C)(C)O1 | -2.6
17 | CCOc1ccc(Cc2ccc3c(c2)OCO3)cc1C | -17.2
18 | COc1ccccc1C1(CBr)OCCO1 | -6.15
19 | N#CC(NCCCNC(C#N)c1ccccc1)c1ccccc1 (stereo not drawn) | -1
20 | COC(=O)c1nc(=S)[nH]c(C(=O)OC)c1C(=O)c1ccccc1 | -25.9

Row | Compound | growth inhibition [%]
21 | COc1ccc(CCO)cc1 | 0.55
22 | CC(C)[C@H]1CC[C@@](C)(C(=O)O)C1 | 12.4
23 | N#C/C(=C\c1c(Cl)cccc1Cl)c1ccc([N+](=O)[O-])cc1 | 7.65
24 | Cc1c(C(=O)CSc2nc3ccccc3c(=O)n2-c2ccccc2)c(=O)n(-c2ccccc2)n1C | -9.1
25 | C[N+](C)(C)CCC(=O)N1C/C(=C\c2ccccc2)C(=O)/C(=C/c2ccccc2)C1 | -35.6
26 | O=C(CCc1ccccc1CO)NCCc1ccccc1 | 52
27 | O=C1CS(=O)(=O)c2ccccc21 | -11.4
28 | CSc1ccc(NC(=O)Oc2ccc(NC(C)=O)cc2)cc1 | 8.55
29 | CCOC(=O)N/N=C(\Cc1ccccc1)OCC | 16
30 | COC(=O)C1=NOC(Cc2ccccc2)C1 (stereo not drawn) | 10.3
31 | C=CCOC(=O)CCC(=O)OCC=C | 3.45
32 | CCN(CC)Cc1c(C)cccc1O | -4.65
33 | COc1cccc(N=NN2CCCC2)c1 | 16.2
34 | CCOCCC(C)(OCC)OCC | -11.8
35 | COC(=O)/C(=C\c1ccc(N(CCC#N)CCC#N)cc1)NC(=O)c1cc([N+](=O)[O-])ccc1Cl | -0.55
36 | COc1ccc(N2C(=O)/C(=C/c3ccc(N(CCC#N)CCC#N)cc3C)N=C2c2cc([N+](=O)[O-])ccc2Cl)cc1 | -13.2
37 | O=[N+]([O-])c1cccc2c1ccc1nonc12 | 17.2
38 | CCOc1cc(/C=N/NC(=O)N(c2ccccc2)c2ccccc2)ccc1O | 4.25
39 | CC(NN(C)C(=S)Nc1ccccc1)c1ccccn1 (stereo not drawn) | -6.7

experiment: NCI Yeast Anticancer Drug Screen. Data for the mec2-1 strain (AID 157); details: S. cerevisiae mec2-1 strain, at 50.0 µM, active compounds read high
Method in brief: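 Mutant yeast (mec2-1) grown with compound; growth inhibition relative to vehicle control reported.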

Row | Compound | growth inhibition [%]
40 | COC1CC2CC1C1COCC21 (stereo not drawn) | -4.05
41 | CC(=O)NC(CCC(=O)OC(C)(C)C)C(=O)NC(CCC(=O)OC(C)(C)C)C(=O)NC(Cc1ccc([N+](=O)[O-])cc1)C(=O)NC(CCCCNC(=O)OC(C)(C)C)C(=O)NC(CCCCNC(=O)OC(C)(C)C)C(=O)NCC(=O)O (stereo not drawn) (Ac-E(OtBu)E(OtBu)[Phe(4-NO2)]K(Boc)K(Boc)G-OH; configuration not given here) | -19.4
42 | COC(=O)c1nnn(CCc2c[nH]c3ccccc23)c1C(=O)OC | 4
43 | O=c1ccn2c(n1)OC1CC2OC1COC(c1ccccc1)(c1ccccc1)c1ccccc1 (stereo not drawn) | 4.15
44 | O=C(C(=NC12CC3CC(CC(C3)C1)C2)NNc1ccc([N+](=O)[O-])cc1[N+](=O)[O-])C(Br)C(=O)c1ccccc1 (stereo not drawn) | 45.9
45 | O=C1CC(c2ccccc2)=NN1c1ccccc1 | -25.4
46 | COCCNC(=O)/C=C\C(=O)O | -3.55
47 | C=CCCCC1CCCNC1=O (stereo not drawn) | 10.2
48 | O=C(NC(=O)c1c(F)cccc1F)Nc1ccc(C(O)(C(F)(F)F)C(F)(F)F)cc1 | 14.5
49 | Nc1nc(-c2ccc(F)cc2)cc(-c2cc(-c3ccc(F)cc3)nc(N)n2)n1 | -2.75
50 | CCc1cccc(CC)c1N(C(C)=O)C(C)=O | -1.3
51 | O=[N+]([O-])c1ccc(CSc2ncnc3c2ncn3C2OC(CO)C(O)C2O)cc1 (stereo not drawn) | 22.6
52 | c1ccc(N2CCN(C(c3cccs3)N3CCN(c4ccccc4)CC3)CC2)cc1 | 8.9
53 | CN(C)CCNC(=O)c1cccc2c(Nc3ccc(S(N)(=O)=O)cc3)c3ccccc3nc12 | 4
54 | CCCCCCCCCCN(CCCCCCCCCC)C(C)C(O)c1ccc2cc(Br)c3ccccc3c2c1 (stereo not drawn) | -13.2
55 | CCOC(=O)C1=CC(=O)CC(C)(C)O1 | 7.55
56 | CCOc1ccc(Cc2ccc3c(c2)OCO3)cc1C | -13.3
57 | COc1ccccc1C1(CBr)OCCO1 | -7.7
58 | N#CC(NCCCNC(C#N)c1ccccc1)c1ccccc1 (stereo not drawn) | 5.05
59 | COC(=O)c1nc(=S)[nH]c(C(=O)OC)c1C(=O)c1ccccc1 | -12.9

Row | Compound | growth inhibition [%]
60 | COc1ccc(CCO)cc1 | -36
61 | CC(C)[C@H]1CC[C@@](C)(C(=O)O)C1 | 7.5
62 | N#C/C(=C\c1c(Cl)cccc1Cl)c1ccc([N+](=O)[O-])cc1 | -0.2
63 | Cc1c(C(=O)CSc2nc3ccccc3c(=O)n2-c2ccccc2)c(=O)n(-c2ccccc2)n1C | 0.45
64 | C[N+](C)(C)CCC(=O)N1C/C(=C\c2ccccc2)C(=O)/C(=C/c2ccccc2)C1 | -15.2
65 | O=C(CCc1ccccc1CO)NCCc1ccccc1 | 20.9
66 | O=C1CS(=O)(=O)c2ccccc21 | 1.5
67 | CSc1ccc(NC(=O)Oc2ccc(NC(C)=O)cc2)cc1 | -0.95
68 | CCOC(=O)N/N=C(\Cc1ccccc1)OCC | 13.2
69 | COC(=O)C1=NOC(Cc2ccccc2)C1 (stereo not drawn) | 6.95
70 | C=CCOC(=O)CCC(=O)OCC=C | 6.2
71 | CCN(CC)Cc1c(C)cccc1O | -4.35
72 | COc1cccc(N=NN2CCCC2)c1 | 14.2
73 | CCOCCC(C)(OCC)OCC | -36.1
74 | COC(=O)/C(=C\c1ccc(N(CCC#N)CCC#N)cc1)NC(=O)c1cc([N+](=O)[O-])ccc1Cl | -3.65
75 | COc1ccc(N2C(=O)/C(=C/c3ccc(N(CCC#N)CCC#N)cc3C)N=C2c2cc([N+](=O)[O-])ccc2Cl)cc1 | 0.95
76 | O=[N+]([O-])c1cccc2c1ccc1nonc12 | -5.15
77 | CCOc1cc(/C=N/NC(=O)N(c2ccccc2)c2ccccc2)ccc1O | -8.6
78 | CC(NN(C)C(=S)Nc1ccccc1)c1ccccn1 (stereo not drawn) | -7.15
